NRP1-CendR mod = modulators of CendR peptide binding to human neuropilin-1 | FAM-RPARPAR peptide binding to NRP-1, fluorescence polarization | hit rate 0.85% among 360,000 | inhibition, % at 25 µM | AID 602438;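 active = inhibition or corrected inhibition above about 18%, plus a signal ratio from 0.5 to 1.5, limit read from the data, passing the limit was not always enough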
Target sequence (O14786 whole entry, looked up): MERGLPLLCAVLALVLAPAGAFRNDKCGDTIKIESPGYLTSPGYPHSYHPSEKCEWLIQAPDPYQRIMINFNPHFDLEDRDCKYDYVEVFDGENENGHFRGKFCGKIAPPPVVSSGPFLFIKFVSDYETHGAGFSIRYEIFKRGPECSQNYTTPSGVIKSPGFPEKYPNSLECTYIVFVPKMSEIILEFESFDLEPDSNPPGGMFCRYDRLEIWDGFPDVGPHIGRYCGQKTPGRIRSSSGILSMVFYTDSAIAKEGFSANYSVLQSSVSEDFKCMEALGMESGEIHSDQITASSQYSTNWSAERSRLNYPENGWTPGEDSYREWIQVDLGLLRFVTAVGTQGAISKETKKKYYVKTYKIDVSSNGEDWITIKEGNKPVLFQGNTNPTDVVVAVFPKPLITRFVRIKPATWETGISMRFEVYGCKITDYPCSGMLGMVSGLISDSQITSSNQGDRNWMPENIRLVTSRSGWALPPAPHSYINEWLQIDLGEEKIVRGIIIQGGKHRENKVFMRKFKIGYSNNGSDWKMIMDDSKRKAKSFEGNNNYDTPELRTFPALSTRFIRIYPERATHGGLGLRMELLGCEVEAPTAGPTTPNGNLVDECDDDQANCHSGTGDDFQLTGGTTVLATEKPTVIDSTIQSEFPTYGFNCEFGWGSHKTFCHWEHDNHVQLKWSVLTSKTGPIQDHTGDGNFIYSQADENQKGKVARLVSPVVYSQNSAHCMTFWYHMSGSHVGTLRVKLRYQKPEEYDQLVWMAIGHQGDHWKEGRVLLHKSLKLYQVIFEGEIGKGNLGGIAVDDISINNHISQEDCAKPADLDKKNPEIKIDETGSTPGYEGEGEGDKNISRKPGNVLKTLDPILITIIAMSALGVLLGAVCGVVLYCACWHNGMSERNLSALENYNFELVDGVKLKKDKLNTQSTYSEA
ADAM17 inh = ADAM17 inhibition, QFRET primary screen. P78536. recombinant ADAM17, EDANS/DABCYL FRET peptide cleavage. inhibition, % at 6.95 µM. hit rate 0.83% among 370,000. AID 720648;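 active = inhibition above the mean of compounds lying between control limits plus 3 SD, set per campaign, cut at about 8.5% in these data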
A3G deaminase = blocks human APOBEC3G single-stranded DNA deamination. inhibition, % at 20 µM. recombinant A3G, ssDNA deamination FAM/TAMRA fluorescence. hit rate 0.28% among 330,000. Q9HC16;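 active = inhibition of at least 40% at 20 µM, with no more than 30% in the related APOBEC3A deaminase screen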
ADAM10 inh = inhibits human ADAM10; O14672; AID 720582; hit rate 0.62% among 370,000; inhibition, % at 7 µM; recombinant ADAM10, EDANS/DABCYL FRET peptide cleavage, 3 h;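 active = inhibition above a per-campaign cutoff equal to the mean of compounds falling between control-based bounds plus 3 SD, cut at about 20% in these data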
A3A deaminase = inhibitors of human APOBEC3A DNA deaminase. recombinant A3A, FAM/TAMRA ssDNA deamination fluorescence. P31941. AID 493011. hit rate 0.41% among 330,000. inhibition, % at 20 µM;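 active = at least 40% inhibition at 20 µM here, with at most 30% in a related deaminase screen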
ADAM10 confirm = confirmation of inhibitors of human ADAM10. shares compounds with ADAM10 inh. ADAM10 QFRET peptide cleavage, EDANS fluorescence. inhibition, % at 6.95 µM. hit rate 1% among 2,100;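 active = inhibition above about 20% chosen separately for each screening run, limit read from the data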
ADAM17 ctr = counter-screen for ADAM10 exosite inhibitors: inhibitors of human ADAM17; shares compounds with ADAM10 inh; ADAM17 QFRET peptide cleavage, EDANS fluorescence; hit rate 0.5% among 2,100; inhibition, % at 6.95 µM;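 active = mean triplicate inhibition above the solvent-only control wells' mean plus 3 SD, cut at about 12% in these data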
Large screens that a line does not name were inactive (follow-up assays come after a bar, where shown). Hits are enriched below; roughly 2.4% of the tested compounds scored in any of these assays.

COc1ccccc1NC(=O)N(Cc1ccco1)Cc1cc2c(C)ccc(C)c2[nH]c1=O	none (no result: A3G deaminase, A3A deaminase)
C[C@H](NC(=O)c1nc[nH]c1C(=O)N1CCc2ccccc2C1)C(=O)OC(C)(C)C	none
O=C(NC1=N[C@@]2(C=C3CCCCC3n3c(=O)n(-c4ccccc4)c(=O)n32)[C@H](Cc2ccccc2)N1Cc1ccccc1)c1ccccc1 (some centres undefined)	ADAM17 inh 9.7, ADAM10 inh 20 (no result: NRP1-CendR mod, A3G deaminase, A3A deaminase) | ADAM10 confirm inactive | ADAM17 ctr inactive
COc1ccc([N+](=O)[O-])cc1NC(=O)COC(=O)c1ccccc1C(=O)c1ccccc1	none
Cc1cc(O)cc(=O)n1-c1cccc([N+](=O)[O-])c1	none (no result: NRP1-CendR mod, A3G deaminase, A3A deaminase)
CCC(CO)Oc1cc(NCc2ccc(Cl)cc2Cl)c2ncn(C(C)C)c2c1 (centres undefined)	ADAM10 inh 22 | ADAM10 confirm inactive | ADAM17 ctr inactive
CCc1c(-c2ccccc2)ncn1Cc1cccc(-c2ccccc2)c1	ADAM17 inh 16.6, ADAM10 inh 24.9 (no result: A3G deaminase, A3A deaminase) | ADAM10 confirm inactive | ADAM17 ctr inactive
Cc1cc(C)c(O)c(-c2cc(C(=O)Nc3ccc(S(=O)(=O)N4CCOCC4)cc3)[nH]n2)c1	ADAM10 inh 21.1 | ADAM10 confirm inactive | ADAM17 ctr inactive
CCCCCCC(=O)N=Nc1c(O)[nH]c2ccc([N+](=O)[O-])cc12	none
CCOC(=O)[C@@]12CCC3=C1N(CCC3)C(=O)[C@H](CC(=O)N1CCCC1)C2	none (no result: NRP1-CendR mod, A3G deaminase, A3A deaminase)
COc1cccc(C2NC(=S)NC(C)=C2C(C)=O)c1 (centres undefined)	none (no result: NRP1-CendR mod, A3G deaminase, A3A deaminase)
O=C(COC(=O)CCc1c[nH]c2ccccc12)NC(c1ccccc1)c1ccccc1	ADAM10 inh 23.5 | ADAM10 confirm inactive | ADAM17 ctr inactive
O=C(/C=C/c1ccccc1)Nc1ccc(NC(=O)c2cccs2)cc1	ADAM10 inh 21.7 | ADAM10 confirm inactive | ADAM17 ctr inactive
O=C(NCCOc1ccccc1)c1cccc(S(=O)(=O)N2CCN(Cc3ccccc3)CC2)c1	ADAM10 inh 24 (no result: A3G deaminase, A3A deaminase) | ADAM10 confirm inactive | ADAM17 ctr inactive
O=C(c1ccc(COc2ccccc2Br)o1)N1CCN(c2ccccn2)CC1	none
COc1ccc(CNC(=O)c2cccc(S(=O)(=O)N3CCN(c4ccc(F)cc4)CC3)c2)cc1	ADAM10 inh 22 | ADAM10 confirm inactive | ADAM17 ctr inactive
O=C(c1cccc(Oc2ccccc2)c1)N1CCC(Oc2cccnc2)CC1	none (no result: NRP1-CendR mod, A3G deaminase, A3A deaminase)
CC(=O)Nc1ccc2c(c1)nc1n2CCOC1	ADAM10 inh 83.8 | ADAM10 confirm inactive | ADAM17 ctr inactive
COc1ccc(N2C(=O)CSC23C(=O)N2c4c(cccc43)C(C)=CC2(C)C)cc1 (centres undefined)	ADAM10 inh 22 | ADAM10 confirm inactive | ADAM17 ctr inactive
Cc1ccc(-n2c(SCC(=O)Nc3ccc4c(c3)OCCO4)nnc2-c2ccccn2)cc1	none (no result: NRP1-CendR mod, A3G deaminase, A3A deaminase)
CCCCOCCCNC(=O)C[C@H]1C[C@@]2(C(=O)OC)C(=C[C@H](C(C)C)O[C@@H]2C2CC2)N(Cc2cccc3ccccc23)C1=O	none (no result: NRP1-CendR mod, A3G deaminase, A3A deaminase)
Cc1cc(NC(=O)CSc2n[nH]c(=O)[nH]c2=O)ccc1Br	none
O=S(=O)(NCc1cccc(C(F)(F)F)c1)NCc1ccccc1F	ADAM10 inh 20.3 | ADAM10 confirm inactive | ADAM17 ctr inactive
COc1ccc(C)cc1NC(=O)CNC(c1ccccc1)c1ccc(C)cc1 (centres undefined)	none
C/C(CC(=O)Nc1ccc(Cl)cc1C(F)(F)F)=N\NC(=O)c1cccs1	none
COc1ccc(-n2c(SCC(=O)NC3CCCCCC3)nnc2-c2ccncc2)cc1	none (no result: NRP1-CendR mod, A3G deaminase, A3A deaminase)
O=C(NC(C(=O)N/N=C/c1cccc2ccccc12)c1n[nH]c(=O)c2ccccc12)c1ccccc1 (centres undefined)	ADAM10 inh 22 | ADAM10 confirm inactive | ADAM17 ctr inactive
C[C@H](CO)N1C[C@H](C)[C@H](CN(C)S(=O)(=O)c2ccc(Cl)cc2)OCc2ccccc2-c2c(n(C)c3ccccc23)C1=O	ADAM17 inh 12, ADAM10 inh 36 (no result: A3G deaminase, A3A deaminase) | ADAM10 confirm inactive | ADAM17 ctr inactive
CNc1nc(N)c([N+](=O)[O-])c(Nc2cccc(Br)c2)n1	none (no result: NRP1-CendR mod, A3G deaminase, A3A deaminase)
C[n+]1ccccc1/C=C/c1c(F)cccc1F	none (no result: A3G deaminase, A3A deaminase)
Cc1cn([C@H]2C[C@H](O)[C@@H](CCC(=O)NCc3ccccc3)O2)c(=O)[nH]c1=O	none (no result: A3G deaminase, A3A deaminase)
Cc1ccc(NC(=O)C2CCN(c3ncccn3)CC2)cc1C	none (no result: NRP1-CendR mod, A3G deaminase, A3A deaminase)
Nc1ccc(S(=O)(=O)N2CCCc3ccccc32)cc1	ADAM10 inh 23.6 | ADAM10 confirm inactive | ADAM17 ctr inactive
O=C(Nc1ccc(F)cc1)OCCN1CCN(Cc2ccccc2)CCC1=O	none
CC1(C)CC2CC(C)(CN2C(=O)c2cc(-c3ccc(O)cc3)on2)C1 (centres undefined)	ADAM10 inh 22 | ADAM10 confirm inactive | ADAM17 ctr inactive
CCOC(=O)c1c(C)[nH]c(C)c1S(=O)(=O)NCCN1CCN(c2cc(Cl)ccc2C)CC1	ADAM17 inh 12, ADAM10 inh 24 | ADAM10 confirm inactive | ADAM17 ctr inactive
O/N=C/c1cc(Cl)ccc1OCc1ccccc1Cl	ADAM10 inh 23.1 | ADAM10 confirm inactive | ADAM17 ctr inactive
CCOC(=O)c1ccc(N2C(=O)c3n[nH]c(-c4ccco4)c3C2c2cccc([N+](=O)[O-])c2)cc1 (centres undefined)	ADAM10 inh 32.8 | ADAM10 confirm inactive | ADAM17 ctr inactive
COc1cc(NC(=O)C/C(C)=N/NC(=O)c2cccs2)c(OC)cc1Cl	ADAM17 inh 15, ADAM10 inh 28 | ADAM10 confirm inactive | ADAM17 ctr inactive
CC(C)CNC(=O)OCc1cn(Cc2ccccc2F)nn1	none (no result: NRP1-CendR mod, A3G deaminase, A3A deaminase)
C#CCn1c(S(=O)(=O)Cc2ccc(C)cc2)nc(-c2ccccc2)c1-c1ccccc1	ADAM10 inh 23 | ADAM10 confirm inactive | ADAM17 ctr inactive
CC(C)N1C(=O)C(Cc2nc3ccccc3c(=O)n2-c2ccccc2)c2ccccc21 (centres undefined)	ADAM10 inh 86 | ADAM10 confirm inactive | ADAM17 ctr inactive
COC(=O)C[C@H]1CC[C@@H]2[C@@H](COc3ccc(NC(=O)Nc4cccc(C)c4)cc3C(=O)N2C)O1	none (no result: NRP1-CendR mod, A3G deaminase, A3A deaminase)
Cc1cc(C)cc(C(=O)OCCN(C)C2CN(Cc3cn(Cc4cccc(F)c4)nn3)S(=O)(=O)C2)c1 (centres undefined)	none (no result: NRP1-CendR mod, A3G deaminase, A3A deaminase)
COc1ccc(CC(=O)N(Cc2ccccc2)c2ccccc2C(=O)Nc2cc(OC)ccc2OC)cc1	none (no result: NRP1-CendR mod, A3G deaminase, A3A deaminase)

Bioassay records (PubChem)
